Among the data in PubChem BioAssay AID463175 (Southern Research Specialized Biocontainment Screening …, 2010) are outcome values, retold here.

Active and inactive are the calls of the source.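 How the source made its calls: active means inhibition above 40% at one or more tested concentrations in the dose response counterscreen; inactive means inhibition below 40% at every dose tested.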

The nature of this assay: nmpC-GFP expression in S. Typhimurium, late-stage follow-up, counter-screen for PhoP regulon inhibitor project, synthesized compounds, set 5 (AID 463175). To be noted: S. Typhimurium non-PhoP-regulated nmpC promoter-GFP fluorescence (growth counterscreen), 4 h; series mostly up to 150 µM. Background: Counterscreens check selectivity or assay interference.
As for `Cc1ccc(C2Sc3ccccc3N=C3c4ccccc4CC32)cc1` (stereo unspecified), the compound was called inactive.

On to `O=C1C2=C(Nc3ccccc3SC2c2cccnc2)c2ccccc21` (stereo unspecified), for which the result was inactive.

On to `Clc1ccc(C2Sc3ccccc3N=C3c4ccccc4CC32)cc1` (stereo unspecified), for which the call was inactive.

For `COc1cccc(NC(=O)N2CCCN(Cc3ccccc3F)C2)c1`, the result was inactive.

As to `O=C1C2=C(Nc3ccccc3SC2c2cccc(Br)c2)c2ccccc21` (stereo unspecified), the result was inactive.

As for `O=C1C2=C(Nc3ccccc3SC2c2ccc(Cl)cc2)c2ccccc21` (stereo unspecified), the call was inactive.
